Consider 40 molecules from ChEMBL document CHEMBL1157539, “Thousands of chemical starting points for antimalarial lead identification” (Nature, 2010).

What is called Inhibition is the drop in the measured response relative to a control, in per cent. Read a high Inhibition as a strong effect.

The test system of one experiment is Plasmodium falciparum. Put plainly: GSK_TCMDC: Inhibition of Plasmodium falciparum Dd2 in whole red blood cells, using parasite LDH activity as an index of growth. Test compounds present at 2uM. In kind it is functional.
Consider `CN(C)CC(O)COc1ccc(Nc2ncc([N+](=O)[O-])c(Nc3ccccc3O)n2)cc1.O=C(O)C(F)(F)F` (configuration not stated), for which the Inhibition was 20%.
`COc1cc2nc(N3CCC(CNC(=O)c4ccc(-c5ccc(C(=O)N(C)C)cc5O)cc4)CC3)nc(N)c2cc1OC` gave an Inhibition of 90%.
On the same count and under the same terms, for `O=C(Nc1ccc(-c2cccc(-c3nc4cc(C(F)(F)F)ccc4[nH]3)c2)cc1)c1cccnc1` the value was 24%.
Still for that read-out and setting: for `CCC1(c2ccccc2)N=C(N)N(CCCc2ccccc2)C1=O` (configuration not stated) the value was 96%.
Still for that read-out and setting: then `CN(C)CCOc1ccc(-c2cc(-c3ccncc3)c(-c3ccc(Cl)c(O)c3)[nH]2)cc1.Cl`, with 100%; and `Br.CC1(C)NC(N)=NC(=N)N1OCCCCOc1ccccc1`, with 95%.
In turn, `CCN1C(=O)N(CCC(C)C)C2(CCN(Cc3ccc(OC)cc3O)CC2)C1=O` came in with an Inhibition of 77%.
The same measure, in the same setting: for `N#Cc1cccc(Nc2nccc(Nc3ccc(Oc4ccccc4)cc3)n2)c1` the value was 17%; for `Br.CC(C)(Cc1ccc(Cl)cc1)NCCCCCCNCCc1ccc(O)c(O)c1`, 0%.
`O=C(C1COc2ccccc2O1)N(CCCn1ccnc1)Cc1csc(-c2ccc(CNCc3ccccc3)cc2)n1.O=C(O)C(F)(F)F` (configuration not stated) had an Inhibition of 18%.
Still for that read-out and setting: for `CCCCCN1CCCC1CNS(=O)(=O)c1ccc(C(=O)Nc2cccc(C(F)(F)F)c2)cc1.O=C(O)C(F)(F)F` (configuration not stated) the value was 0%.
The same measure, in the same setting: then `Cc1cc(N[C@@H](Cc2ccccc2)C(=O)NC2CCCC2)nc(NCCc2cccs2)n1.O=C(O)C(F)(F)F`, with 14%.
As to `c1ccc(CN2CCN(c3cc(-c4cncc(-c5ccccc5)c4)nc(-c4ccccc4)n3)CC2)cc1`, the Inhibition stood at 12%.
Still for that read-out and setting: then `C[C@H](Cc1ccc(OCCCCCOc2ccc(C[C@@H](C)NC[C@H](O)c3cccc(Cl)c3)cc2)cc1)NC[C@H](O)c1cccc(Cl)c1.Cl`, with 100%; and `CN1CCCC(CN2CCN(Cc3cccc(-c4csc(-c5nc6ccccc6[nH]5)c4)c3)CC2)C1.O=C(O)C(F)(F)F` (configuration not stated), with 100%.
Still for that read-out and setting: for `O=C(Nc1cccc(C(F)(F)F)c1)Nc1ccc2nonc2c1` the value was 76%; for `Cc1cc(N[C@@H](CC(C)C)C(=O)Nc2ccccc2)nc(NCCc2ccc(F)cc2)n1.O=C(O)C(F)(F)F`, 94%; for `COc1ccc2ncc(F)c(CCN3CC(O)C(CNCc4ccccc4)C3)c2n1.Cl` (configuration not stated), 22%.
Take `Cc1cc(C)n(-c2nc(Nc3cccc(C(F)(F)F)c3)nc(-n3nc(C)cc3C)n2)n1`: the Inhibition came to 88%.
Same read-out and setting: then `CC(=O)Nc1ccc(C(=O)Nc2cccc(-c3csc(-c4nc5ccccc5[nH]4)c3)c2)cn1`, with 97%.
`CCN(CC)Cc1cc(Nc2ccnc3cc(Cl)ccc23)ccc1O.Cl.Cl.Cl`: the Inhibition came to 99%.
The same measure, in the same setting: then `CN(Cc1ccc(NC(=O)CCC2CCN(C(=O)/C=C/c3ccc(Cl)c(Cl)c3)CC2)cc1)C1CCOCC1`, with 2%; and `CCCN1CCN(CCCNC(=O)c2cc3c(Cl)nc4ccc(C)cc4c3s2)CC1`, with 27%.
`COc1ccc(CN2CCCN(Cc3ccc(C(=O)Nc4ccc(Cl)cc4)cc3)CC2)cc1.O=C(O)C(F)(F)F` registered an Inhibition of 3%.
Same read-out and setting: for `O=C(Nc1ccc(Cn2ncc(N3CCNCC3)c(Cl)c2=O)cc1)Nc1ccc(-c2ccccc2)cc1.O=C(O)C(F)(F)F` the value was 33%.
Still for that read-out and setting: then `Cc1cccc(CNc2nc(C)cc(N[C@@H](Cc3ccccc3)C(=O)NCc3cccc(F)c3)n2)c1.O=C(O)C(F)(F)F`, with 82%; and `Cc1noc(C)c1-c1cccc(CNCc2cccc(-c3cccc(-c4nc5cccc(C)c5[nH]4)c3)c2)c1.O=C(O)C(F)(F)F`, with 66%.
The same measure, in the same setting: then `Cc1cccc2nc(-c3ccc(-c4ccc(NC(=O)C(=O)c5cccn5C)cc4)cc3)[nH]c12`, with 15%; and `O=C(NCCCCN1CCC(C(c2ccccc2)c2ccccc2)CC1)c1ccc(NC(=O)c2ccc(Cl)cc2)cc1`, with 47%.
As to `O=C(NC1CCN(Cc2ccccc2)CC1)c1cc(-c2ccncc2)c(-c2ccc(Cl)c(O)c2)o1.O=C(O)C(F)(F)F`, the Inhibition is given as 86%.
Still for that read-out and setting: then `Nc1nc(-c2ccccn2)nc(-n2nc(-c3cccc(C(F)(F)F)c3)cc2N)n1.O=C(O)C(F)(F)F`, with 74%; and `C[C@H](CNc1ccnc(Nc2ccc3[nH]c(=O)[nH]c3c2)n1)c1ccccc1`, with 2%.

A further experiment deals with HepG2. The experiment is described as follows: GSK_TCMDC: Percent inhibition of human HepG2 cell line. Test compounds present at 10uM. In kind it is functional.
`Br.CC1(C)NC(N)=NC(=N)N1OCC1CCCCC1` registered an Inhibition of 67%.
On the same count and under the same terms, for `Cc1cc(CN2CC[C@H](NC(=O)c3ccc(Cl)c(Cl)c3)C2)ccc1OCCN1CCCC1.O=C(O)C(F)(F)F` the value was 56%.
`COc1cc(NC(=O)/C=C/c2ccc(-c3ccccc3)cc2)ccc1OCCN(C(C)C)C(C)C.Cl`: the Inhibition worked out at 58%.
Still for that read-out and setting: for `COc1cc2ccccc2c(CON2C(=N)N=C(N)NC2(C)C)c1OC.Cl` the value was 2%.
Same read-out and setting: then `O=C(N[C@@H](CC1CCCCC1)C(=O)NCCN1CCCC1)c1ccc(O)c(-c2cccc(C(F)(F)F)c2)c1`, with 0%; and `N#Cc1ccccc1C1CCN(C2CCC(Nc3cc(-c4cccnc4)ccn3)CC2)CC1` (configuration not stated), with 38%; and `CC(=O)Nc1ccc(C(=O)Nc2cccc(-c3ccc(-c4nc5ccccc5[nH]4)s3)c2)cn1`, with 9%.
Still for that read-out and setting: for `Cc1cccc(S(=O)(=O)Nc2cccc(CCN3CCC(N4CCCCC4)CC3)c2)c1` the value was 15%; for `CN(C)CC(O)COc1ccc(Nc2ncc([N+](=O)[O-])c(Nc3ccccc3O)n2)cc1.O=C(O)C(F)(F)F` (configuration not stated), 47%; for `COc1cc2nc(N3CCC(CNC(=O)c4ccc(-c5ccc(C(=O)N(C)C)cc5O)cc4)CC3)nc(N)c2cc1OC`, 2%.
On to `O=C(Nc1ccc(-c2cccc(-c3nc4cc(C(F)(F)F)ccc4[nH]3)c2)cc1)c1cccnc1`, for which the Inhibition is 74%.
Same read-out and setting: for `CCC1(c2ccccc2)N=C(N)N(CCCc2ccccc2)C1=O` (configuration not stated) the value was 17%; for `CN(C)CCOc1ccc(-c2cc(-c3ccncc3)c(-c3ccc(Cl)c(O)c3)[nH]2)cc1.Cl`, 25%.
Same read-out and setting: for `Br.CC1(C)NC(N)=NC(=N)N1OCCCCOc1ccccc1` the value was 60%.
The same measure, in the same setting: for `CCN1C(=O)N(CCC(C)C)C2(CCN(Cc3ccc(OC)cc3O)CC2)C1=O` the value was 13%.
As to `N#Cc1cccc(Nc2nccc(Nc3ccc(Oc4ccccc4)cc3)n2)c1`, the Inhibition is given as 12%.
The same measure, in the same setting: then `Br.CC(C)(Cc1ccc(Cl)cc1)NCCCCCCNCCc1ccc(O)c(O)c1`, with 45%.
For the molecule `O=C(C1COc2ccccc2O1)N(CCCn1ccnc1)Cc1csc(-c2ccc(CNCc3ccccc3)cc2)n1.O=C(O)C(F)(F)F` (configuration not stated), the Inhibition was 15%.
Same read-out and setting: then `CCCCCN1CCCC1CNS(=O)(=O)c1ccc(C(=O)Nc2cccc(C(F)(F)F)c2)cc1.O=C(O)C(F)(F)F` (configuration not stated), with 16%; and `Cc1cc(N[C@@H](Cc2ccccc2)C(=O)NC2CCCC2)nc(NCCc2cccs2)n1.O=C(O)C(F)(F)F`, with 0%; and `c1ccc(CN2CCN(c3cc(-c4cncc(-c5ccccc5)c4)nc(-c4ccccc4)n3)CC2)cc1`, with 9%.
Still for that read-out and setting: then `C[C@H](Cc1ccc(OCCCCCOc2ccc(C[C@@H](C)NC[C@H](O)c3cccc(Cl)c3)cc2)cc1)NC[C@H](O)c1cccc(Cl)c1.Cl`, with 99%; and `CN1CCCC(CN2CCN(Cc3cccc(-c4csc(-c5nc6ccccc6[nH]5)c4)c3)CC2)C1.O=C(O)C(F)(F)F` (configuration not stated), with 65%; and `O=C(Nc1cccc(C(F)(F)F)c1)Nc1ccc2nonc2c1`, with 0%.
The same measure, in the same setting: for `Cc1cc(N[C@@H](CC(C)C)C(=O)Nc2ccccc2)nc(NCCc2ccc(F)cc2)n1.O=C(O)C(F)(F)F` the value was 8%.
For the molecule `COc1ccc2ncc(F)c(CCN3CC(O)C(CNCc4ccccc4)C3)c2n1.Cl` (configuration not stated), the Inhibition is listed as 19%.
With `Cc1cc(C)n(-c2nc(Nc3cccc(C(F)(F)F)c3)nc(-n3nc(C)cc3C)n2)n1`, the Inhibition came out at 0%.
Same read-out and setting: for `CC(=O)Nc1ccc(C(=O)Nc2cccc(-c3csc(-c4nc5ccccc5[nH]4)c3)c2)cn1` the value was 6%; for `CCN(CC)Cc1cc(Nc2ccnc3cc(Cl)ccc23)ccc1O.Cl.Cl.Cl`, 0%.
In turn, `CN(Cc1ccc(NC(=O)CCC2CCN(C(=O)/C=C/c3ccc(Cl)c(Cl)c3)CC2)cc1)C1CCOCC1` had an Inhibition of 10%.
Same read-out and setting: for `CCCN1CCN(CCCNC(=O)c2cc3c(Cl)nc4ccc(C)cc4c3s2)CC1` the value was 18%.
Take `COc1ccc(CN2CCCN(Cc3ccc(C(=O)Nc4ccc(Cl)cc4)cc3)CC2)cc1.O=C(O)C(F)(F)F`: the Inhibition is 46%.
Same read-out and setting: for `O=C(Nc1ccc(Cn2ncc(N3CCNCC3)c(Cl)c2=O)cc1)Nc1ccc(-c2ccccc2)cc1.O=C(O)C(F)(F)F` the value was 29%; for `Cc1cccc(CNc2nc(C)cc(N[C@@H](Cc3ccccc3)C(=O)NCc3cccc(F)c3)n2)c1.O=C(O)C(F)(F)F`, 39%; for `Cc1noc(C)c1-c1cccc(CNCc2cccc(-c3cccc(-c4nc5cccc(C)c5[nH]4)c3)c2)c1.O=C(O)C(F)(F)F`, 15%.
The same measure, in the same setting: for `Cc1cccc2nc(-c3ccc(-c4ccc(NC(=O)C(=O)c5cccn5C)cc4)cc3)[nH]c12` the value was 40%.
In turn, `O=C(NCCCCN1CCC(C(c2ccccc2)c2ccccc2)CC1)c1ccc(NC(=O)c2ccc(Cl)cc2)cc1` yielded an Inhibition of 12%.
Molecule `O=C(NC1CCN(Cc2ccccc2)CC1)c1cc(-c2ccncc2)c(-c2ccc(Cl)c(O)c2)o1.O=C(O)C(F)(F)F` came in with an Inhibition of 9%.
Still for that read-out and setting: for `Nc1nc(-c2ccccn2)nc(-n2nc(-c3cccc(C(F)(F)F)c3)cc2N)n1.O=C(O)C(F)(F)F` the value was 14%; for `C[C@H](CNc1ccnc(Nc2ccc3[nH]c(=O)[nH]c3c2)n1)c1ccccc1`, 50%.
